Test results published in PubChem BioAssay.
Unmarked numbers belong to inactive results. The source made the active and inactive calls.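 Rule for the calls: active = GFP response above 150% of the DMSO control; inconclusive = Fewer than 70 cells counted for a yeast strain; inactive = the rest.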

test: modulators of MEP2-GFP levels in yeast, confirmation, S. cerevisiae, flow cytometry GFP, cherry picks (AID 2272);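 note: ratio of well signal to plate DMSO mean so 100% equals DMSO level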; settings: S. cerevisiae MEP2-GFP strain, 3 h, at 10 µM, hits give high values

Point of comparison: `COc1ccc(N2CCN(C(=O)C3CCCN(S(=O)(=O)c4ccc(C)cc4)C3)CC2)cc1` (stereo not given), GFP response vs DMSO 105%. Against it:
- COC(=O)c1ccccc1Sc1ncnc2onc(C)c12 — higher, 120%
- CC(C)(C)C(=O)C(Cl)C(=O)Nc1ccccc1 (stereo not given) — higher, 145%
- O=[N+]([O-])c1ccc(S(=O)(=O)c2cccc(C(F)(F)F)c2)nc1 — higher, 157%
- Cc1cccn2c(=O)c(/C=C(\C#N)C(=O)NC3CCS(=O)(=O)C3)c(N3CC(C)OC(C)C3)nc12 (stereo not given) — lower, 100%
- CCc1nnc(NC(=O)c2ccc(S(=O)(=O)N(CCOC)CCOC)cc2)o1 — lower, 96.2%
- Cc1ccc(N(C(=O)CCCC(=O)Nc2ccccn2)C(C(=O)NC2CCCC2)c2ccc(O)cc2)cc1C (stereo not given) — higher, 117%
- COc1ccc(OC)c(C2C(C(=O)Nc3nc4ccccc4s3)=C(C)NC3=C2C(=O)CCC3)c1 (stereo not given) — higher, 109%
- COc1ccccc1OC(C)C(=O)Nc1ccccc1C(=O)NCC1CCCO1 (stereo not given) — lower, 99.5%
- COc1ccc(NS(=O)(=O)c2cccc3ccccc23)cc1 — lower, 102%
- O=C(c1ccc2ccccc2c1)N1CCN(c2ccc(O)cc2)CC1 — higher, 106%
- O=C1c2ccsc2SCCN1Cc1cccc(Cl)c1 — lower, 98.3%
- CCCOc1ccc(C(=O)NNC(=S)NC(=O)CC)cc1 — higher, 139%
- Cc1cccc(N2C(=O)c3cccc4c(N(C)CCO)ccc(c34)C2=O)c1 — lower, 103%
- Cc1ccc(-n2ncc(C#N)c2/N=C/N(C)C)cc1 — higher, 107%
- C=CCOc1ccccc1C(=O)/C=C1/C(=O)Nc2ccccc21 — lower, 94.7%
- O=c1cnnc(SCc2ccc([N+](=O)[O-])cc2)[nH]1 — the same, 105%
- Cc1ccc(S(=O)(=O)N2CCCC2C(=O)Oc2ccccc2)cc1 (stereo not given) — lower, 100%
- COCCNc1c(-c2ccc(O)cc2)nc2ccc(Cl)cn12 — lower, 98.3%
- O=C(Nc1nc(-c2ccc(F)cc2)cs1)c1cnccn1 — higher, 110%
- CS(=O)(=O)N1N=C(c2ccc3nccnc3c2)CC1c1ccccc1 (stereo not given) — lower, 101%
- O=C(NCCCSc1ccccc1)c1cc(Cl)ccc1O — lower, 104%
- COc1ccc(N2C(=O)CC(Sc3ncn[nH]3)C2=O)c(OC)c1 (stereo not given) — higher, 110%
- CN1CCSc2ccc(C(=O)Nc3cccc(F)c3)cc21 — lower, 99.5%
- CCN(CC)CCCN(C(=O)c1ccc(Br)cc1)c1nc(-c2ccc(OC)cc2)cs1 — lower, 101%
- O=C(Nc1nccs1)C1CCCN1S(=O)(=O)c1ccc(F)cc1 (stereo not given) — lower, 100%
- O=C(c1ccccc1)c1ccccc1N1C(=O)C=CC1=O — higher, 156%
- Cc1cc(NCCCN2CCOCC2)n2nc(C)c(-c3ccc(F)cc3)c2n1 — lower, 103%
- CCC(C)(C)n1nnnc1C(c1ccc(O)c(OC)c1)N1CCc2ccccc2C1 (stereo not given) — lower, 99.5%
- COc1ccc(-c2csc(Nc3ncccc3C)n2)cc1 — lower, 98.3%
- O=S(=O)(Nc1ccc(Br)cc1)c1cccc2nonc12 — lower, 99.5%
- O=C(CSc1nnc(C2COc3ccccc3O2)o1)N1CCCC1 (stereo not given) — lower, 98.8%
- CCc1noc(C)c1C(=O)Nc1nc2ccc(OC)cc2s1 — lower, 99.3%
- CSc1ccc(-c2cc(=O)c3ccccc3o2)cc1 — lower, 95.2%
- COc1ccccc1C(=O)N1CCN(c2cccc(C(F)(F)F)c2)CC1 — lower, 99.5%
- COc1cc(/C=C2\N=C(c3ccccc3)OC2=O)ccc1OCc1c(C)no[n+]1[O-] — lower, 104%
- CC(C)C(=O)Nc1ccc(NC(=O)c2cc3ccccc3o2)cc1 — lower, 99.3%
- CCOC(=O)Cc1csc(NC(=O)CSc2nnc(-c3ccc(C)cc3)o2)n1 — lower, 104%

For `O=[N+]([O-])c1ccc(-c2cn3nc(-c4ccccc4)c(-c4ccccc4)nc3n2)cc1`, the GFP response vs DMSO was 227% (active).
In the case of `CCc1ccc(C(=O)/C=C/c2ccc([N+](=O)[O-])o2)cc1`, the GFP response vs DMSO is reported as 180% (active).
